Data as given in PMC7862700, “An all-to-all approach to the identification of sequence-specific readers for epigenetic DNA modifications on cytosine”.

What was measured:
Experiment in all cases: DAPPL (digital affinity profiling via proximity ligation, sequencing); 10 mM Tris-HCl pH 7.5, 50 mM NaCl, 1 mM DTT, 4% glycerol, room temperature, 30 min; GST-TFs on glutathione beads, 16-mer random dsDNA library, 0.1% formaldehyde crosslink after washing; high values mean tight binding
[1] = molecular target: T1, FLI1 (Homo sapiens, UniProt Q01543 1-452); details: protein: recombinant; tags: N-terminal GST; dsDNA, one strand shown
T1 sequence: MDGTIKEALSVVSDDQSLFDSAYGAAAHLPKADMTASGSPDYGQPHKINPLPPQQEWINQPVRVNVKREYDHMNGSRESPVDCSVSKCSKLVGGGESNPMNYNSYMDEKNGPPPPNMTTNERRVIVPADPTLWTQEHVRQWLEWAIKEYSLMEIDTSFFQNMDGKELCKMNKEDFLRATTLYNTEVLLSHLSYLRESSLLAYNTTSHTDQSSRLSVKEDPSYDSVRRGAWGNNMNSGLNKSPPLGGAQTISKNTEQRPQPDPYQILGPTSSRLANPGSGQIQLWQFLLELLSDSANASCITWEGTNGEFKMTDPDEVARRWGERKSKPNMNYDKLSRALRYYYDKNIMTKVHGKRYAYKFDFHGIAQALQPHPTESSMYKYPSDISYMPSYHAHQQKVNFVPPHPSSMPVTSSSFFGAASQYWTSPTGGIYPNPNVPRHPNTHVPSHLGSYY
Outline: (§1)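 The binding signal reported is, for every hexamer, its read frequency for a factor over its read frequency for the tag-only sample. Reads came from pools of yeast-expressed, GST-fused human transcription factors on glutathione beads, barcoded with DNA and mixed with that sample, which were incubated with 200 nmole of a random double-stranded 16-mer DNA library in Tris/NaCl/DTT/glycerol buffer at room temperature for 30 min. After washing, the pools were crosslinked with 0.1% formaldehyde, proximity-ligated with BsaI/T4 ligase for 1 h at 37 °C, PCR-amplified and sequenced on an Illumina NextSeq500.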

[2] = molecular target: T2, ELK1 (Homo sapiens, UniProt P19419 1-428); details: protein: recombinant; tags: N-terminal GST; dsDNA, one strand shown
T2 sequence: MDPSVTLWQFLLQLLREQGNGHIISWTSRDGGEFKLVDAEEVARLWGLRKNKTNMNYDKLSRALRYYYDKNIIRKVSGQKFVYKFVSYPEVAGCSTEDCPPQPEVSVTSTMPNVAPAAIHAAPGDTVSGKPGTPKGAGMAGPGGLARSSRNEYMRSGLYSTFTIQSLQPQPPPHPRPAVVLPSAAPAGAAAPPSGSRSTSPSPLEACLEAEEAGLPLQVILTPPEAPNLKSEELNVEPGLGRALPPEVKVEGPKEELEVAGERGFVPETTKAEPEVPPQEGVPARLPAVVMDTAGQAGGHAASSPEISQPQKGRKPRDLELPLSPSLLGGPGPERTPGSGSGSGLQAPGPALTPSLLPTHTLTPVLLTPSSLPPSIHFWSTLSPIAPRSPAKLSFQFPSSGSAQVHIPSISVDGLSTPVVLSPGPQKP
Outline: as §1

[3] = molecular target: T3, GABPA (Homo sapiens, UniProt Q06546 1-454); details: protein: recombinant; tags: N-terminal GST; dsDNA, one strand shown
T3 sequence: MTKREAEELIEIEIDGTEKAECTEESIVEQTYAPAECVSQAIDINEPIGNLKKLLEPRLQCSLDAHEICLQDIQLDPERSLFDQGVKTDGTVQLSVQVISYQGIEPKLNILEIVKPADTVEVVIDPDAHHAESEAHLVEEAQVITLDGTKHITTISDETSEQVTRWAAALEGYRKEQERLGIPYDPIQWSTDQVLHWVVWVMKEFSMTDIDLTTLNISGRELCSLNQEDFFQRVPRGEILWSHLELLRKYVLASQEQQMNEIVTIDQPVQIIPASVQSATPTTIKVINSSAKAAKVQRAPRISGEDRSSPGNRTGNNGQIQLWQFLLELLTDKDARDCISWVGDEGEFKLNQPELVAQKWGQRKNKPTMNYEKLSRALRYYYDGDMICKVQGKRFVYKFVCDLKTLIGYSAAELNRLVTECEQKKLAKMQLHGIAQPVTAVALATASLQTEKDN
Outline: as §1

[4] = molecular target: T4, ERG (Homo sapiens, UniProt P11308 1-479); details: protein: recombinant; tags: N-terminal GST; dsDNA, one strand shown
T4 sequence: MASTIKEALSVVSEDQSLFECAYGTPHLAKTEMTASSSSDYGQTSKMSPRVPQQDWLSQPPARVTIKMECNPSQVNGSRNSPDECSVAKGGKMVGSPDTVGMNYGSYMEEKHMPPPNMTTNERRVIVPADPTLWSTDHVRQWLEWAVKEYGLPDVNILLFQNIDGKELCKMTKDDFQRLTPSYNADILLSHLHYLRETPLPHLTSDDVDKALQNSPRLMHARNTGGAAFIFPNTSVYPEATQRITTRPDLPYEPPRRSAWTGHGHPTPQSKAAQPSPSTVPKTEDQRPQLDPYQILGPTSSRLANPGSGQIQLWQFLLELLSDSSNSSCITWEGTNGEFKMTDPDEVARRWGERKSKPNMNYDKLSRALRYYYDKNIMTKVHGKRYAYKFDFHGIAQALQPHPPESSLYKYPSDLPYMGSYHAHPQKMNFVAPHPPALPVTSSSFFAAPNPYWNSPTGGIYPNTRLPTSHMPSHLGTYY
Outline: as §1

[5] = molecular target: ELF1 (Homo sapiens, UniProt P32519 1-619); details: protein: recombinant; tags: N-terminal GST; dsDNA, one strand shown
Outline: as §1

[6] = molecular target: T5, EHF (Homo sapiens, UniProt Q9NZC4 1-300); details: protein: recombinant; tags: N-terminal GST; dsDNA, one strand shown
T5 sequence: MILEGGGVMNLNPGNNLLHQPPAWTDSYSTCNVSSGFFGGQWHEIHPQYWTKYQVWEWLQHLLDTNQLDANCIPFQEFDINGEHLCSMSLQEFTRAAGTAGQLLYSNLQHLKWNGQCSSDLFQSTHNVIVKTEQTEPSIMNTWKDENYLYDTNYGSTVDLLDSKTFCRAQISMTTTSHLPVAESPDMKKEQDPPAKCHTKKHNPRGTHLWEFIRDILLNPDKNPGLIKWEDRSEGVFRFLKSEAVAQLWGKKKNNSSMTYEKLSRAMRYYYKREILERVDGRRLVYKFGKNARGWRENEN
Outline: as §1

[7] = molecular target: SPI1 (Homo sapiens, UniProt P17947 1-270); details: protein: recombinant; tags: N-terminal GST; dsDNA, one strand shown
Outline: as §1

[8] = molecular target: SPIB (Homo sapiens, UniProt Q01892 1-262); details: protein: recombinant; tags: N-terminal GST; dsDNA, one strand shown
Outline: as §1

[9] = molecular target: T6, ELK3 (Homo sapiens, UniProt P41970 1-407); details: protein: recombinant; tags: N-terminal GST; dsDNA, one strand shown
T6 sequence: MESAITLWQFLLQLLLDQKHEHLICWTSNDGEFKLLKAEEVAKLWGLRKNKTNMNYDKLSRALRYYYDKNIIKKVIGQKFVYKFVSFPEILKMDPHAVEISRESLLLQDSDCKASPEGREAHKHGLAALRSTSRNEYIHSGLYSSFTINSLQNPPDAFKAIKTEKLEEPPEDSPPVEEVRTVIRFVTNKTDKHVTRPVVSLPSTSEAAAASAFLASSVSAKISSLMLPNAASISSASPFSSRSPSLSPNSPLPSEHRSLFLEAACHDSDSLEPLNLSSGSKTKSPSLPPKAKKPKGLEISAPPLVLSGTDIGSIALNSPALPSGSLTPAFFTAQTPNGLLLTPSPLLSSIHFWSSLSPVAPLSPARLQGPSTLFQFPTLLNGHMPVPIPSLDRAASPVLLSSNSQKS
Outline: as §1

[10] = molecular target: T7, FEV (Homo sapiens, UniProt Q99581 1-238); details: protein: recombinant; tags: N-terminal GST; dsDNA, one strand shown
T7 sequence: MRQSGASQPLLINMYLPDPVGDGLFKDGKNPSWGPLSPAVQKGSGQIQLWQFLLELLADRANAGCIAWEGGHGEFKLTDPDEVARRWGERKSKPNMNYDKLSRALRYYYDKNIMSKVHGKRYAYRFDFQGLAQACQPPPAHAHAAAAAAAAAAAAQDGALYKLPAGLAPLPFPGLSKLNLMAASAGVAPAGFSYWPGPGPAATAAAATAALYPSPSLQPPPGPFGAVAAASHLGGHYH
Outline: as §1

[11] = molecular target: ETV5 (Homo sapiens, UniProt P41161 1-510); details: protein: recombinant; tags: N-terminal GST; dsDNA, one strand shown
Outline: as §1

[12] = molecular target: HSF1 (Homo sapiens, UniProt Q00613 1-529); details: protein: recombinant; tags: N-terminal GST; chain copies: 3; dsDNA, one strand shown
Outline: as §1

[13] = molecular target: ELF4 (Homo sapiens, UniProt Q99607 1-663); details: protein: recombinant; tags: N-terminal GST; dsDNA, one strand shown
Outline: as §1

[14] = molecular target: T8, ELK4 (Homo sapiens, UniProt P28324-2 1-405); details: protein: recombinant; tags: N-terminal GST; dsDNA, one strand shown
T8 sequence: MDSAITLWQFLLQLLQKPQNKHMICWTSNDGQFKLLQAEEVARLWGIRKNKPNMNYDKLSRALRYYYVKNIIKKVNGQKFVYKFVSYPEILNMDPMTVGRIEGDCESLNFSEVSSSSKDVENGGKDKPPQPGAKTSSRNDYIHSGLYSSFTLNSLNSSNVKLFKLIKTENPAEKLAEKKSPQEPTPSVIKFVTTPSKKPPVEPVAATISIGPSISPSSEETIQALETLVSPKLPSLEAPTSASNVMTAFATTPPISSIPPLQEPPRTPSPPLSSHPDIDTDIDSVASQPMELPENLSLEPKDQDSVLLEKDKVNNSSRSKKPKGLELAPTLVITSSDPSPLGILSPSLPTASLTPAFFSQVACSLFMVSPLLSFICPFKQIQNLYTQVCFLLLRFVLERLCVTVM
Outline: as §1

[15] = molecular target: T9, ETV2 (Homo sapiens, UniProt O00321 1-342); details: protein: recombinant; tags: N-terminal GST; dsDNA, one strand shown
T9 sequence: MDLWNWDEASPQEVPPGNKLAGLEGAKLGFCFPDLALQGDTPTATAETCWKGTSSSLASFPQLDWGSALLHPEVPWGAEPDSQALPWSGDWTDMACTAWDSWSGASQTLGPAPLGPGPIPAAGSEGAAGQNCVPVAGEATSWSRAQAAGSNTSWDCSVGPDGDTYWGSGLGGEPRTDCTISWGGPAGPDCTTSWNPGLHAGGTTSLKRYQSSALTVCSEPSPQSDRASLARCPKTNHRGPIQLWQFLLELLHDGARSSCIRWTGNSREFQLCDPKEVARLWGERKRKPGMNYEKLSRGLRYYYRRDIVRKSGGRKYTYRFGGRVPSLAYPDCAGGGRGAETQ
Outline: as §1

[16] = molecular target: T10, ELF3 (Homo sapiens, UniProt P78545 1-371); details: protein: recombinant; tags: N-terminal GST; dsDNA, one strand shown
T10 sequence: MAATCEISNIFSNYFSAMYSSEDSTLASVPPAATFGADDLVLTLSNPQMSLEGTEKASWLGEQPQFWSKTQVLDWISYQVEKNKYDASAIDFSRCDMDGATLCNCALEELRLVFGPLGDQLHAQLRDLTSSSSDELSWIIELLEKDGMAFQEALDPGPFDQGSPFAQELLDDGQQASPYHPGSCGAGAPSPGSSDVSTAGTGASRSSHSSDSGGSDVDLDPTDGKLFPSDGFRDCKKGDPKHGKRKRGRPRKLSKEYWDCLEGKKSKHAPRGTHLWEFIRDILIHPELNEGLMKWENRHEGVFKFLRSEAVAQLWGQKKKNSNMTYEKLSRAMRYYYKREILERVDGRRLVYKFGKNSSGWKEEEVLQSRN
Outline: as §1

[17] = molecular target: CRX (Homo sapiens, UniProt O43186 1-299); details: protein: recombinant; tags: N-terminal GST; dsDNA, one strand shown
Outline: as §1

[18] = molecular target: ETV1 (Homo sapiens, UniProt P50549 1-477); details: protein: recombinant; tags: N-terminal GST; dsDNA, one strand shown
Outline: as §1

Sequence of SPIB (Q01892 whole entry): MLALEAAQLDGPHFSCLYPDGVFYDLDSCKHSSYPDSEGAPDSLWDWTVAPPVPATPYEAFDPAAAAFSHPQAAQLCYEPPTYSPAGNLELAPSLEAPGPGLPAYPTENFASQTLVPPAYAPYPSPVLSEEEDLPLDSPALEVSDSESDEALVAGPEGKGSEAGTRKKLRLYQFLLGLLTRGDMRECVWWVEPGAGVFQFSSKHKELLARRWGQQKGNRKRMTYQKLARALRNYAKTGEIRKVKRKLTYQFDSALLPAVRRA
Sequence of ELF4 (Q99607 whole entry): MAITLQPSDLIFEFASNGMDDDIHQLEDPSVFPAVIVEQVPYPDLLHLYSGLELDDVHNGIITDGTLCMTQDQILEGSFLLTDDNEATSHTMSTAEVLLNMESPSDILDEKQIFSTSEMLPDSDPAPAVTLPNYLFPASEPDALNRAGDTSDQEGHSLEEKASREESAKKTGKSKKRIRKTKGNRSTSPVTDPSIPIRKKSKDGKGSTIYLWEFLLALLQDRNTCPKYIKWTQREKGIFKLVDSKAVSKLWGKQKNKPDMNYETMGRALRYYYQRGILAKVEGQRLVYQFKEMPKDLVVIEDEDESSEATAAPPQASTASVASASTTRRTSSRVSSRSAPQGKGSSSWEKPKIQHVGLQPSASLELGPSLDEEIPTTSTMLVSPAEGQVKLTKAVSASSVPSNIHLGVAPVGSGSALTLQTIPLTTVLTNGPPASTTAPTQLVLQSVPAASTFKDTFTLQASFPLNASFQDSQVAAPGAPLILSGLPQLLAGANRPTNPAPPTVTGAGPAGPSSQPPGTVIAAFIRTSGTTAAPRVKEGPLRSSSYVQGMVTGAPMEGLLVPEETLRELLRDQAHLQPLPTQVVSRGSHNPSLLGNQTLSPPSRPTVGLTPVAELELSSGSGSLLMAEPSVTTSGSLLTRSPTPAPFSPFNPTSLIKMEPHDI
Sequence of ETV1 (P50549 whole entry): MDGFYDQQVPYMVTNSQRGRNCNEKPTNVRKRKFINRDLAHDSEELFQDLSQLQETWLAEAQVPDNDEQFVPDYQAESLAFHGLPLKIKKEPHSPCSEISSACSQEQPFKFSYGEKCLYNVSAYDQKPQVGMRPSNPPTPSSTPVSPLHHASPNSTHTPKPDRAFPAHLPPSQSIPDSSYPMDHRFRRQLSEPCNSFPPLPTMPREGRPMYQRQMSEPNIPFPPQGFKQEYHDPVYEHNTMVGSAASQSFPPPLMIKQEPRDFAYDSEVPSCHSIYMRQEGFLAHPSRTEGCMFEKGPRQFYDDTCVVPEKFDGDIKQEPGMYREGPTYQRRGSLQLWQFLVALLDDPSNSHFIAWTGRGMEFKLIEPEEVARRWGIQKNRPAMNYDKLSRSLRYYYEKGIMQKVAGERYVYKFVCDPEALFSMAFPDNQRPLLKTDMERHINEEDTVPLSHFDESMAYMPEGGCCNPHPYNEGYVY
Sequence of ELF1 (P32519 whole entry): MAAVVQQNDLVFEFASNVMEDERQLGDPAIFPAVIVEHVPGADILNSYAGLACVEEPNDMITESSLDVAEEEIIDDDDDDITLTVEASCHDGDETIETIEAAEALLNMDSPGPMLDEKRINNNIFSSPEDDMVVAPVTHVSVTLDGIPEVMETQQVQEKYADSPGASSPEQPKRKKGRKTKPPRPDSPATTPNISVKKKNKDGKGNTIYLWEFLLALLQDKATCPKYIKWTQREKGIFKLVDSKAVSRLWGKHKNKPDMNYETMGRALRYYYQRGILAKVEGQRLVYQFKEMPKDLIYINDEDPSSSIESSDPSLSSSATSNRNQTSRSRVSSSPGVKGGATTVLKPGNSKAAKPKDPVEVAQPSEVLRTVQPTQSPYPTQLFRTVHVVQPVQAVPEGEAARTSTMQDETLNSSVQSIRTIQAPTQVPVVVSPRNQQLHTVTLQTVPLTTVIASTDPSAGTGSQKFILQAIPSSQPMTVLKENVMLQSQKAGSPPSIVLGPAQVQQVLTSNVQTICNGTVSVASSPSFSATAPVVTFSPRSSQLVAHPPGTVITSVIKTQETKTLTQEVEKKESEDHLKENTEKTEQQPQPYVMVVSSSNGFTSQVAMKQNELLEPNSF
Sequence of ETV5 (P41161 whole entry): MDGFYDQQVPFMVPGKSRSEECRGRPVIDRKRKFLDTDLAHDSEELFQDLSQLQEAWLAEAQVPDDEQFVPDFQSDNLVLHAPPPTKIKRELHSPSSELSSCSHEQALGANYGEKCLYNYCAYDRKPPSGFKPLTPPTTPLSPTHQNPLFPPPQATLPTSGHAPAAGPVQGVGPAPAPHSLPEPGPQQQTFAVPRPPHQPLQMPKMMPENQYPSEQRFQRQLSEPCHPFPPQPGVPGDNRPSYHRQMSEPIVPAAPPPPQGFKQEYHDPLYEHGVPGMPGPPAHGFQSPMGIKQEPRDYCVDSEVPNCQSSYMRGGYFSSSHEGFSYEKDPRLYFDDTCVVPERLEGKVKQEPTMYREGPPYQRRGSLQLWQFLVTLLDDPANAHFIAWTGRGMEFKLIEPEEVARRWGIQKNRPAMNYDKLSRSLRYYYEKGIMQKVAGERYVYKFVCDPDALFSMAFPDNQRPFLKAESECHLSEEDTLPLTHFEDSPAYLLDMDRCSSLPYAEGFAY
Sequence of HSF1 (Q00613 whole entry): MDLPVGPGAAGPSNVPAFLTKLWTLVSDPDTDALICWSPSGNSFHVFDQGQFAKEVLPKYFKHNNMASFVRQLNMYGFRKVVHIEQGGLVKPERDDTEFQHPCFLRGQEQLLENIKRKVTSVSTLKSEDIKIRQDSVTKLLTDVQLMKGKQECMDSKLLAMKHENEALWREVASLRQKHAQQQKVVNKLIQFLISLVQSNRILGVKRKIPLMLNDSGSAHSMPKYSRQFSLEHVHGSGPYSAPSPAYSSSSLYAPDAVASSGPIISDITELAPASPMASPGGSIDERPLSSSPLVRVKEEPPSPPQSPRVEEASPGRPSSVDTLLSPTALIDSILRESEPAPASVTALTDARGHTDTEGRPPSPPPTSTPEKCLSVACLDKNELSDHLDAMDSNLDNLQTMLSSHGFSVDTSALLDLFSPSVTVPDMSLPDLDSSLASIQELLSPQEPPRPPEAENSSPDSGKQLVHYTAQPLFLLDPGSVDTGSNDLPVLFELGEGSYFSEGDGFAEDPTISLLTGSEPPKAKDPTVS
Sequence of CRX (O43186 whole entry): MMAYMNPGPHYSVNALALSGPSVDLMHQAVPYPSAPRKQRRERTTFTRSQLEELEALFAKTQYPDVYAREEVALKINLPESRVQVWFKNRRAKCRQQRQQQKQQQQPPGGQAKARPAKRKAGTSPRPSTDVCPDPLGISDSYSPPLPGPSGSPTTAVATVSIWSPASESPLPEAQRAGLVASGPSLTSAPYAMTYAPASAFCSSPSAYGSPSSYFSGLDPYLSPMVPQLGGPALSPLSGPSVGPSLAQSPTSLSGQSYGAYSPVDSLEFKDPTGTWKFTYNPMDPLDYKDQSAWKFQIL

AGCTGC was tested, and the binding signal [1] was 1.16 fold enrichment (6-mer frequency, TF over GST control), the binding signal [2] was 1.16 fold enrichment (6-mer frequency, TF over GST control) and the binding signal [3] was 1.17 fold enrichment (6-mer frequency, TF over GST control). For the same sequence, the binding signal [4] was 1.1 fold enrichment (6-mer frequency, TF over GST control), the binding signal [5] was 1.18 fold enrichment (6-mer frequency, TF over GST control) and the binding signal [6] was 1.18 fold enrichment (6-mer frequency, TF over GST control). The binding signal [7] was 1.11 fold enrichment (6-mer frequency, TF over GST control), the binding signal [8] was 1.24 fold enrichment (6-mer frequency, TF over GST control) and the binding signal [9] was 1.01 fold enrichment (6-mer frequency, TF over GST control). For the same sequence, the binding signal [10] was 1.15 fold enrichment (6-mer frequency, TF over GST control), the binding signal [11] was 1.06 fold enrichment (6-mer frequency, TF over GST control) and the binding signal [12] was 1.04 fold enrichment (6-mer frequency, TF over GST control). For the same sequence, the binding signal [13] was 1.16 fold enrichment (6-mer frequency, TF over GST control), the binding signal [14] was 1.11 fold enrichment (6-mer frequency, TF over GST control) and the binding signal [15] was 1.22 fold enrichment (6-mer frequency, TF over GST control). For the same sequence, the binding signal [16] was 1.08 fold enrichment (6-mer frequency, TF over GST control), the binding signal [17] was 1.13 fold enrichment (6-mer frequency, TF over GST control) and the binding signal [18] was 1.18 fold enrichment (6-mer frequency, TF over GST control).
